In PubChem BioAssay AID1159580 (chemical genetic matrix, 2015):
Values joined by “and” are separate entries in the source; they are usually repeats but may differ in a detail not shown here. Equal values may be shown once. In all, about 5,500 compounds went through this assay and about 2,000 (36%) were called active. About 18% were inconclusive and are not listed. Rule as the data show it: active = normalized growth mostly below about 0.91 (no sharp cut-off); inconclusive = no clear call, values can overlap the other calls; inactive = mostly above about 0.92. The list shows a part of the results.

Test: chemical genetic growth profiling, strain panel (AID 1159580);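 also: tested at 20 µM; growth read once vehicle control cultures reached saturation at 30 °C; 1 = growth at the plate median or of vehicle wells; lower values mean less growth of the strain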
Details: S. cerevisiae deletion strains, growth OD

Measured: normalized growth

CN1CCN(C2=Nc3ccccc3Oc3ccc(Cl)cc32)CC1
inactive: locus YAL013W, strain DEP1, active compounds read low 0.995 and 0.98 | locus YAL021C, strain ccr4, active compounds read low 0.981 | locus YAL026C, strain drs2, active compounds read low 0.984 | locus YAL030W, strain snc1, active compounds read low 1 | locus YAL040C, strain CLN3, active compounds read low 0.979 | locus YBL061C, strain skt5, active compounds read low 0.982 | locus YBR009C, strain hhf1, active compounds read low 1.01 | locus YBR021W, strain FUR4, active compounds read low 1.01 | locus YBR023C, strain chs3, active compounds read low 1 | locus YBR171W, strain sec66, active compounds read low 0.964 | locus YBR229C, strain ROT2, active compounds read low 0.953 | locus YBR231C, strain swc5, active compounds read low 0.988 | locus YBR279W, strain paf1, active compounds read low 0.987 | locus YCL011C, strain gbp2, active compounds read low 0.978 | locus YCL016C, strain dcc1, active compounds read low 1 | locus YCL029C, strain bik1, active compounds read low 0.994 | locus YCL061C, strain MRC1 (second series), active compounds read low 0.992 | locus YCL061C, strain MRC1, active compounds read low 0.989 | locus YCL069W, strain vba3, active compounds read low 0.999 | locus YCR088W, strain abp1, active compounds read low 0.993 | locus YDL005C, strain med2, active compounds read low 0.972 | locus YDL035C, strain GPR1, active compounds read low 0.988 | locus YDL040C, strain nat1, active compounds read low 0.97 | locus YDL074C, strain BRE1, active compounds read low 0.997 | locus YDL101C, strain DUN1, active compounds read low 0.989 | locus YDL134C, strain PPH21, active compounds read low 0.979 | locus YDL185W, strain tfp1, active compounds read low 0.992 | locus YDL192W, strain arf1, active compounds read low 0.991 | locus YDR001C, strain nth1, active compounds read low 0.967 | locus YDR069C, strain doa4, active compounds read low 0.969 | locus YDR101C, strain arx1, active compounds read low 0.994 | locus YDR137W, strain rgp1, active compounds read low 1.01 | locus YDR150W, strain NUM1, active compounds read low 0.991 and 1.02 | locus YDR159W, strain sac3, active compounds read low 0.972 | locus YDR162C, strain NBP2, active compounds read low 1.01 | locus YDR195W, strain ref2 0.948 | locus YDR297W, strain sur2, active compounds read low 0.99 | locus YDR318W, strain mcm21, active compounds read low 0.977 | locus YDR334W, strain swr1, active compounds read low 0.947 | locus YDR335W, strain msn5, active compounds read low 0.982 | locus YDR363W, strain ESC2, active compounds read low 0.928 | locus YDR388W, active compounds read low 0.994 | locus YDR392W, strain spt3, active compounds read low 1.05 | locus YDR502C, strain sam2, active compounds read low 0.986 | locus YEL003W, strain gim4, active compounds read low 0.976 | locus YEL037C, strain rad23, active compounds read low 0.998 | locus YEL061C, strain CIN8 (second series), active compounds read low 0.97 | locus YEL061C, strain CIN8, active compounds read low 0.997 | locus YER002W, strain NOP16, active compounds read low 0.974 | locus YER015W, strain faa2, active compounds read low 0.996 | locus YER016W, strain bim1, active compounds read low 1 | locus YER110C, active compounds read low 0.985 | locus YER111C, strain swi4, active compounds read low 0.998 | locus YER155C, strain BEM2 (second series), active compounds read low 0.985 | locus YER155C, strain BEM2, active compounds read low 0.996 | locus YER167W, strain BCK2, active compounds read low 0.988 | locus YFR010W, strain ubp6, active compounds read low 1.01 | locus YGL078C, strain dbp3, active compounds read low 1 | locus YGL086W, strain mad1, active compounds read low 0.974 | locus YGL167C, strain pmr1, active compounds read low 0.984 | locus YGL173C, strain kem1, active compounds read low 1.01 | locus YGL227W, strain vid30, active compounds read low 0.956 | locus YGL240W, strain doc1, active compounds read low 1.02 | locus YGL248W, strain PDE1, active compounds read low 0.963 | locus YGL253W, strain hxk2, active compounds read low 0.982 | locus YGR078C, strain PAC10, active compounds read low 1.02 and 0.994 | locus YGR135W, strain pre9, active compounds read low 0.981 | locus YGR229C, strain SMI1, active compounds read low 0.983 | locus YGR252W, strain gcn5, active compounds read low 0.956 | locus YHR013C, strain ard1, active compounds read low 0.974 | locus YHR027C, strain rpn1, active compounds read low 0.966 | locus YHR030C, strain SLT2, active compounds read low 0.987 and 1.04 | locus YHR079C, strain IRE1 (second series), active compounds read low 0.99 | locus YHR079C, strain IRE1, active compounds read low 1.06 | locus YHR094C, strain hxt1, active compounds read low 0.991 | locus YHR129C, strain ARP1, active compounds read low 0.991 | locus YHR142W, strain chs7, active compounds read low 0.956 | locus YHR200W, strain rpn10, active compounds read low 0.987 | locus YIL066C, strain RNR3, active compounds read low 0.971 | locus YIL073C, strain SPO22, active compounds read low 0.989 | locus YIL125W, strain kgd1, active compounds read low 0.992 | locus YIR030C, strain dcg1, active compounds read low 0.991 | locus YJL092W, strain hpr5, active compounds read low 0.978 | locus YJL095W, strain BCK1 (second series), active compounds read low 0.964 | locus YJL095W, strain BCK1, active compounds read low 0.981 and 1.03 | locus YJL115W, strain asf1, active compounds read low 0.926 | locus YJL129C, strain trk1, active compounds read low 0.971 | locus YJL134W, strain LCB3, active compounds read low 0.992 | locus YJL154C, strain vps35, active compounds read low 0.97 | locus YJL164C, strain tpk1, active compounds read low 0.998 | locus YJL166W, strain qcr8, active compounds read low 0.975 | locus YJL168C, strain set2, active compounds read low 0.991 | locus YJL187C, strain SWE1 (second series), active compounds read low 0.983 | locus YJL187C, strain SWE1, active compounds read low 0.99 | locus YJR043C, strain POL32, active compounds read low 1.01 | locus YJR066W, strain TOR1, active compounds read low 0.931
